From PubChem BioAssay (NCI) come the findings set out here.

Compounds without any hit were thinned out: in the full panel of roughly 83,000, 20% have a hit.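 Compound tested at a single concentration for 48 hours in 96-well plates; a percent growth value below 10 was scored as active.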 Activity calls are given as the source filed them.

In the test the test system is SK-MEL-2 melanoma. The test can be described thus: NCI-60 one-dose screen, 48 h (100 = growth as untreated, 0 = no growth, -100 = all killed). The settings on record: 10 µM unless noted. The method, then: Growth inhibition of the SK-MEL-2 human tumor cell line is measured as a screen for anti-cancer activity. Cells are grown in 96 well plates and exposed to the test compound for 48 hours. Compounds are tested at a single concentration, which is 10^-5 M for most compounds. The reported endpoint is percent growth (GI% or GIPRCNT), where numbers from 0 - 100% represent growth inhibition, and numbers from -100% - 0 represent cell death. For example, a value of 40 represents 60% growth inhibition. A value of 0 means no net growth occurred over the course of the experiment. A value of -40 indicates 40% of cells at the beginning of the experiment died by the end of the experiment. A value of -100 means all cells are dead at the end of the experiment.
NCI-60 Human Tumor Cell Lines Screen was performed using the standard one-dose NCI protocol, which is described in more detail at https://dtp.cancer.gov/discovery_development/nci-60/default.htm.
Compounds with GIPRCNT values below 10 were considered active. Activity score was based on GIPRCNT using the following formula: […]
Score is 0 for GIPRCNT values of 100 or above, 50 for GIPRCNT values of 0, and 100 for GIPRCNT values of -100.
For `CCCn1cnc2c(c1=N)C(c1ccc(OC)cc1)c1sc3c(C)cccc3c1O2` (stereo not given), the growth was 36.9% (inactive).

Consider `O=C(CN1CCN(c2cc(=O)n(-c3ccccc3)c3ccccc23)CC1)Nc1ccc(F)cc1`, for which the growth was 87.9% (inactive).

Regarding `COc1ccc(NC2=C(Cl)C(=O)c3nc(C)ccc3C2=O)cc1OC`, the growth was 100% (inactive).

Regarding `CCN(CC)c1ccc2c(c1)Oc1nc(N)c(C#N)c(N)c1C2Sc1ccc(C)cc1` (stereo not given), the growth is -83.2% (active).

As to `COc1ccc(NC(=O)CSc2nnc(-c3ccc4nc(-c5ccc(OC)c(OC)c5)[nH]c4c3)o2)cc1OC`, the growth was 103% (inactive).

For the compound `O=C1[C@H]2Cc3c([nH]c4ccccc34)[C@@H](c3ccc(Br)cc3)N2C(=O)CN1C1CCN(CC2CCCCC2)CC1`, the growth is 16.7% (inactive).

`CC(C)c1ccc(NCc2cn(-c3ccc(C(=O)O)cc3)nc2-c2cc(C(F)(F)F)cc(C(F)(F)F)c2)cc1`: the growth is 91.8% (inactive).

In the case of `CC(C)(C)c1ccc(C(=O)Nc2sc3c(c2C(N)=O)CC/C(=N\O)C3)cc1`, the growth is -3.77% (active).

`CCO/C=N/C1=C(C#N)C(c2ccc(OC)cc2)c2sc3c(C)cccc3c2O1` (stereo not given): the growth is 36.5% (inactive).

On to `COc1ccccc1-n1cc(C#N)c(N)c1C(=O)c1ccc(C)cc1`, for which the growth is 79.1% (inactive).

Turning to `COc1cc2nc(Cl)nc(Nc3cccc(C4=Nc5c(N)nc(N)nc5NC(c5ccc6c(c5)OCO6)C4)c3)c2cc1OC` (stereo not given), the growth was 85.2% (inactive).

Consider `CCOP(=O)(OCC)OC[C@]12CCC(C)(C)C=C1[C@H]1CC[C@@H]3[C@@]4(C)CC[C@H](OP(=O)(OCC)OCC)C(C)(C)[C@@H]4CC[C@@]3(C)[C@]1(C)CC2`, for which the growth was -60.9% (active).

In the case of `NC(N)=Nc1ccc(Nc2cccc(Oc3ccc(Cl)c(C(F)(F)F)c3)c2)cn1`, the growth was 74.9% (inactive).

Consider `C#CCC#CCN1CCC[C@H]1C(=O)NCC(=O)OC`, for which the growth is 99.8% (inactive).

Consider `COc1cc(-c2nc3sccn3c2-c2ccnc(S(C)(=O)=O)n2)ccc1F`, for which the growth is 96% (inactive).

With `C#C[C@]1(O)CC[C@H]2[C@@H]3CC=C4c5sc(-c6cccc(O)c6)nc5CC[C@]4(C)[C@H]3CC[C@@]21C`, the growth was -24.6% (active).

Turning to `COc1ccc([C@H]2[C@H](O)C(=O)N2c2cc(OC)c(OC)c(OC)c2)cc1F`, the growth is -43.3% (active).

On to `Cc1nc2ncc(-c3ccc4ncnc(NCc5ccccc5)c4c3)cc2[nH]1`, for which the growth is 74% (inactive).

As to `O=C(CN1CCN(c2cc(=O)n(-c3ccccc3)c3ccccc23)CC1)Nc1nc(-c2ccc(Cl)cc2)cs1`, the growth is 75.6% (inactive).

`NS(=O)(=O)c1ccc(Nc2nc(N/N=C/c3c[nH]c4ccccc34)nc(Nc3ccccc3)n2)cc1`: the growth was 67.3% (inactive).

Turning to `CC1(C)NCCC[C@]2(C)[C@H]3C/C(=N\O)C4[C@@H]5C[C@@](C)(CO)CC[C@]5(C)CC[C@@]4(C)[C@]3(C)CC[C@@H]12` (stereo not given in full), the growth was 101% (inactive).

Turning to `Cc1ccc(-c2cc3nc(C(Cl)Cl)nc(C)n3n2)cc1`, the growth was 110% (inactive).

For `Cc1ccc(NC(=O)c2ccc(CN3CCOCC3)c(C(F)(F)F)c2)cc1Oc1ccc(-c2[nH]nc3ncnc(N)c23)cc1`, the growth is 59.6% (inactive).

For `O=C(CCn1cc[n+](CC(=O)c2ccc(-c3ccccc3)cc2)c1)Nc1cccc2cccnc12`, the growth was 90.1% (inactive).

Take `Cc1ccc(-n2cc(/C=N/NC(=O)c3ccncc3)c(-c3ccc(S(C)(=O)=O)cc3)n2)cc1`: the growth was 97.7% (inactive).

For the compound `O=[N+]([O-])c1cc(/C=N/Nc2nc(N/N=C/c3ccc(Cl)c([N+](=O)[O-])c3)nc(N3CCCCC3)n2)ccc1Cl`, the growth is 80.7% (inactive).

Take `Cn1ccnc1C(=O)/C=C/C=C/c1ccc(C(=O)Nc2ccc(F)cc2)cc1`: the growth is 90.8% (inactive).

`O=C(CSc1nnc(-c2ccc3nc(-c4ccccc4)[nH]c3c2)o1)Nc1ccc(C(=O)/C=C/c2ccccc2)cc1`: the growth is 103% (inactive).

For `CNC(=O)c1cc(-n2ccc3cc(NC(=O)Nc4ccc(N5CCOCC5)c(C(F)(F)F)c4)ccc32)ccn1`, the growth was 68.8% (inactive).

Consider `N#Cc1c(-c2cccs2)cc(-c2cnccn2)nc1SCC(=O)c1ccc(F)cc1`, for which the growth was 102% (inactive).

`O=S(=O)(Oc1ccc(-c2nnc(Nc3ccccc3)s2)cc1)C(F)(F)C(F)(F)C(F)(F)C(F)(F)C(F)(F)C(F)(F)F`: the growth was 106% (inactive).

On to `CC1(C)[C@@H](O)CC[C@]2(C)[C@H]3CC[C@@H]4[C@H]5[C@H](C(=O)/C=C\c6ccncc6)CC[C@]5(O)CC[C@@]4(C)[C@]3(C)CC[C@@H]12`, for which the growth is 94.9% (inactive).

For the compound `C#CCOC(=O)[C@@H]1CCCN1CC#C`, the growth was 98.2% (inactive).

Consider `COc1ccc(CCOc2cc3c(cc2OC)CCN(C(=O)NCc2cocn2)C3c2ccc(C)cc2C)cc1` (stereo not given), for which the growth is -7.32% (active).

As for `CS(=O)(=O)Nc1cc(-c2ccc3ncc(C#N)c(NCc4ccccc4F)c3c2)cnc1Cl`, the growth was -52.3% (active).

With `Cc1nn(-c2ccccc2)c2ncnc(N/N=C/c3cccc(O)c3)c12`, the growth is 22.6% (inactive).

For `O=C(NCCn1ccnc1)c1ccc(-c2nc3ccc4[nH]ncc4c3c3c2CCCC3)cc1`, the growth was 45.3% (inactive).

For `COc1ccc(Cn2cc3c(c2-c2cc(OC)c(OC)c(OC)c2)CCc2c(CN4CCCC4)noc2-3)cc1`, the growth is 57.1% (inactive).

As to `COc1cccc(N2CCN(c3ncnc4c3[nH]c3ccc(F)cc34)C[C@H]2C)c1`, the growth was 55% (inactive).

Regarding `NC(N)=Nc1ccc(Oc2cccc(Nc3ccc(Cl)cc3)c2)cn1`, the growth was 64.6% (inactive).
